A selection: hits, their analogues and other compounds. The true share with any hit is near 3.6%.
MazEF act = activators of E. coli MazEF toxin-antitoxin RNase, primary screen, biochemical, fluorescence, uHTS. Endoribonuclease toxin MazF (Escherichia coli (strain K12)), P0AE70. FAM/BHQ RNA-DNA oligo cleavage fluorescence, 5 h. activation, % at 20 µM. 0.32% of 350,000 active. AID 504720, 2011; in the data active means activation above about 50%
Target sequence (P0AE70 whole entry, looked up): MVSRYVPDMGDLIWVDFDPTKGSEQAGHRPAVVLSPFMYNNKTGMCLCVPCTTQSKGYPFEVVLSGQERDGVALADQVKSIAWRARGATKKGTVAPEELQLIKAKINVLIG
BoNT F protease = BoNT/F light chain protease inhibitors, primary screen, biochemical, flow cytometry, MLPCN library. Multiplex microsphere protease cleavage assay. Botulinum neurotoxin type F light chain protease (Clostridium botulinum). 0.22% of 360,000 active. inhibition, % at 10 µM; in the data active means inhibition above about 35%, passing the limit was not always enough; inconclusive means no clear call, values can overlap the other calls; further: plate controls were buffer without enzyme for full effect and enzyme alone for no effect
BoNT A protease = BoNT/A light chain protease inhibitors, primary screen, biochemical, flow cytometry, MLPCN library; Botulinum neurotoxin type A light chain protease (Clostridium botulinum A str. ATCC 3502); multiplex microsphere protease substrate cleavage; inhibition, % at 10 µM; 0.17% of 360,000 active; further: plate controls were buffer without enzyme for full effect and enzyme alone for no effect
Bead autofluor = compound fluorescence in toxin protease inhibitor counterscreen; compound autofluorescence counterscreen, microsphere flow cytometry; hits give high values; fluorescence intensity (concentration not given with the values); 3.1% of 360,000 active; AID 624483; in the data active means fluorescence intensity above about 16000; inconclusive means no clear call, values can overlap the other calls
Anthrax LF inh2 = Bacillus anthracis LF protease inhibitors, primary screen, biochemical, multiplex microsphere, MLPCN library; Lethal factor (Bacillus anthracis), P15917; 0.12% of 360,000 active; inhibition, % at 10 µM; AID 588501, 2011; multiplex microsphere protease cleavage assay; further: plate controls were buffer without enzyme for full effect and enzyme alone for no effect
An asterisk follows results filed as active; ? = inconclusive; . = not tested or not shown. Unless noted, no stated cut-off is given here; in the data, active means inhibition above about 30%; inconclusive means no clear call, values can overlap the other calls; inactive means below that.

SMILES	MazEF act	BoNT F protease	BoNT A protease	Bead autofluor	Anthrax LF inh2
CCOC(=O)C1CCN(Cc2cnc(Oc3ccc(OC)cc3)s2)CC1	4.7	-5.0	-3.5	24024*	-2.3
COC(=O)Cn1c2ccc(C)cc2c2nc3ccccc3nc21	17.3	13.2	4.8	3348	6.2
COc1ccc(-c2cc(C(=O)NCc3ccccc3)no2)cc1OC	-0.7	2.6	3.4	21267*	4.1
COc1ccc(CCNC(=O)C(=O)NCc2ccc(C(C)C)cc2)cc1OC	0.8	-4.8	?	24221*	-2.7
Cc1ccc(S(=O)(=O)N2CCN(C(=O)c3ccc(-n4cncn4)c([N+](=O)[O-])c3)CC2)c(C)c1	8.1	-3.5	0.1	3810	-0.8
COc1ccc(-c2cc(=O)oc3c(C)c(OCc4nn[nH]n4)ccc23)cc1	4.4	-2.5	?	23374*	-9.1
CCCNC(=O)C(Cc1ccccc1)NC(=O)c1ccccc1 (stereo not given)	3.7	3.1	-0.1	3413	2.9
CCS(=O)(=O)Nc1ccc(C2=NN(C(=O)c3ccco3)C(c3ccc(C)cc3)C2)cc1 (stereo not given)	0.2	-1.6	?	16946*	-13.2
Clc1ccccc1-c1nnc2sc(-c3ccccn3)nn12	-5.7	1.6	?	21229*	-2.3
COc1cc(NC(=O)N[C@@H](CCSC)C(=O)O)cc(OC)c1	4.6	-2.7	-1.0	4524	-4.7
CC(=O)Nc1ccc(NC(=O)c2ccco2)cc1	5.0	5.4	2.6	22348*	0.3
CCCc1nc(SCC(=O)O)c2sc(=S)n(-c3ccccc3)c2n1	1.1	?	-2.2	3702	-0.7
CCC(CC)C(=O)Nc1cccc(C(=O)NCCc2ccc(S(N)(=O)=O)cc2)c1	-4.7	-0.4	-1.2	23028*	1.0
COC(=O)C1=C(C)N=C2SCCC(=O)N2C1c1cccs1 (stereo not given)	2.1	-4.7	-0.3	3337	-4.7
CCOc1nc(NCCc2ccc(OC)c(OC)c2)nc(NC(C)(C)CO)n1	1.3	-3.6	-1.7	16988*	-2.4
COc1cccc(C(=O)Nc2ncc3c(n2)CC(c2ccc(OC)cc2OC)CC3=O)c1 (stereo not given)	1.9	-0.9	?	24133*	-1.9
Cc1cccc[n+]1CC(=O)Nc1ccccc1	2.3	36.7*	0.9	4187	15.1
CCOC(=O)c1nnn(-c2nonc2N)c1-c1ccccc1	-1.8	1.4	-0.2	23505*	-1.1
O=C(NCc1cccnc1)c1cc(C2CCCCN2C(=O)c2ccccc2)on1 (stereo not given)	.	-2.1	-0.3	3670	1.7
COc1cccc(-c2cnc3c(NC(C)=O)cc(-c4ccccc4OC)cn23)c1	.	2.0	-0.3	3668	-7.5
O=C(C1=C(O)/C(=C/c2ccc(O)cc2)CCC1)C(F)(F)F	-10.7	0.7	-0.1	5329	8.2
CCOC(=O)c1[nH]c2ccccc2c1NC(=O)c1nonc1C	0.3	3.0	?	21361*	-2.4
CC1CCCN(C(=O)CCS(=O)(=O)c2cc3c(cc2Cl)NC(=O)CO3)C1 (stereo not given)	6.8	-9.1	-0.1	5365	-20.5
CCCN1C(=O)c2ccccc2NC1c1cc(OC)c(OC)c(OC)c1 (stereo not given)	1.7	1.5	0.8	4769	-2.5
Cc1nc2n[nH]c(N)c2c2c1COC(C)(C)C2	3.7	-4.3	-0.4	2220	-0.7
SMILES	MazEF act	BoNT F protease	BoNT A protease	Bead autofluor	Anthrax LF inh2
O=C(O)CSc1nnc(C2COc3ccccc3O2)n1-c1ccccc1 (stereo not given)	5.7	3.0	1.0	19815*	-2.2
CCOC(=O)N1CCN(c2ccc(S(=O)(=O)N3CCC(C)CC3)cc2[N+](=O)[O-])CC1	10.3	10.0	5.4	4054	?
COc1ccc(NC(=O)c2ccc(C(=O)c3cc(OC)ccc3OC)cc2)cc1	-9.2	6.5	5.6	20895*	1.1
Cc1csc(=O)n1CC(=O)OCC(=O)c1ccc(Br)cc1	1.0	4.9	2.9	5726	0.8
Cc1ccc(C)c(N(CC(=O)N/N=C/c2ccc(-c3ccc([N+](=O)[O-])cc3)o2)S(=O)(=O)c2ccccc2)c1	-14.7	31.7	50.0*	5236	42.2*
CCOC(=O)c1c(-c2ccc(C)o2)csc1NC(=O)CN1CCCCC1	1.8	-7.1	-0.5	4732	-4.8
CCCn1c(-c2cccs2)nc2c1c(=O)[nH]c(=O)n2Cc1ccccc1	83.1*	-6.0	0.3	4177	4.1
Cc1ccc(-c2csc(Cc3nc(-c4cc5ccccc5oc4=O)cs3)n2)cc1	-3.9	5.3	5.7	7025	2.3
CCc1ccccc1Oc1nc(NCCOC)nc2cc(-c3ccccc3)sc12	.	-4.5	0.0	3465	-5.2
CCN1C(=O)[C@H]2[C@H]3CN=C(SCc4ccc(C)cc4)N3[C@@](C)(C(=O)OC)[C@H]2C1=O	-0.3	3.2	0.1	3637	1.8
CC(C)OC(=O)c1ccc(NC(=O)c2cncc(Br)c2)cc1	1.1	-3.5	-0.6	2362	-2.0
COc1ccccc1C(=O)Nc1ccc2oc(-c3ccc(F)cc3)nc2c1	-4.8	-1.1	-1.9	17405*	-0.2
Cc1cccc(C)c1NC(=O)C1c2cccc[n+]2CC(=O)N1Cc1ccc2c(c1)OCO2 (stereo not given)	0.3	-1.8	2.1	6074	0.8
Cc1ccc(S(=O)(=O)c2nc(NCc3ccc4c(c3)OCO4)sc2Cl)cc1	-9.1	-0.1	2.7	25130*	1.0
Cn1cc(Cc2ccc(C(=O)N3CCCCC3)cn2)c2ccccc21	.	-3.9	-0.2	3747	0.4
CCOC(=O)C1=CN(Cc2cccc(F)c2)S(=O)(=O)N(C)C1c1ccc2ccccc2c1 (stereo not given)	50.0*	-5.3	-0.2	3430	-0.7
Cc1noc(NS(=O)(=O)c2ccc(NC(=O)COc3ccccc3)cc2)c1C	-21.6	2.2	3.3	22340*	-1.1
Cc1ccc(-n2c(SCc3ccc([N+](=O)[O-])cc3)nc3ccccc3c2=O)cc1	-12.1	2.0	3.6	20811*	-6.4
O=C(NCCO)c1cccc(Nc2nc(-c3ccccc3)c3cc(Cl)ccc3n2)c1	-10.9	-3.8	0.7	20185*	5.7
Cc1ccc(S(=O)(=O)N2CCCCC2)cc1NC(=O)c1c(-c2ccccc2)noc1C	7.0	4.5	2.4	7943	4.9
CC(=O)NC12CC3CC(C1)CC(C(=O)N1CCN(S(=O)(=O)c4cccc(C(F)(F)F)c4)CC1)(C3)C2	-11.1	-2.5	-3.7	7012	-3.2
COC(=O)c1nc(-n2nc(C)cc2C)ccc1Cl	1.9	-5.6	-0.6	8336	-3.8
CCN1CCC(NC(=O)c2cc(OC)c(OC)cc2OC)CC1	3.8	-5.9	?	21698*	-0.2
CCN(CC)C(=O)CN(C#N)c1nc(OC)nc(N(C)C)n1	5.3	-5.1	0.6	9104	0.2
CS(=O)(=O)NCCSCc1ccccc1	10.0	-6.3	-0.2	4466	-1.3
O=C(CCN1C(=O)C2CC=C(Cl)CC2C1=O)NCc1ccccc1 (stereo not given)	-0.1	8.7	0.9	2723	-2.9
CN(CC(=O)Nc1ccccc1C(=O)NC1CC1)Cc1ccc(Cl)s1	-1.8	2.9	-0.6	3878	6.5
